The text below walks through data of PubChem BioAssay (NCI).

Some test systems named below: SR leukemia; RPMI-8226 leukemia; OVCAR-8 ovarian; OVCAR-5 ovarian; SK-OV-3 ovarian; IGROV1 ovarian; HS 578T breast; NCI/ADR-RES ovarian; T-47D breast; BT-549 breast; MDA-MB-435 melanoma; SW-620 colon; MCF7 breast; HCT-116 colon; HCC-2998 colon; KM12 colon; OVCAR-3 ovarian; OVCAR-4 ovarian.
Holding throughout (experiment): NCI-60 one-dose screen, 48 h (100 = growth as untreated, 0 = no growth, -100 = all killed)
Details in all cases: 10 µM unless noted

About 83,000 compounds went through this panel and 20% of them were active in at least one assay; those are over-represented in the sample as a whole.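 Cells were grown in 96-well plates and exposed to the test compound at a single concentration for 48 hours; results are reported as percent growth, with values below 10 considered active.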 A number with no mark means an inactive call. The source made the active and inactive calls.

Consider `O=C(NCCCCCCNC(=O)OCc1ccc2c(Cl)cc(Cl)c(O)c2n1)OCc1ccc2c(Cl)cc(Cl)c(O)c2n1`, for which the growth in the assay on SR leukemia is 4.84% (active); in the assay on RPMI-8226 leukemia it was -17.4% (active); in the assay with OVCAR-8 ovarian, -32.6% (active); in the assay on OVCAR-5 ovarian it was -89.6% (active); in the assay with SK-OV-3 ovarian it was 42.9%; in the assay with IGROV1 ovarian it was -88.3% (active). Also, the growth with HS 578T breast was -15.1% (active); with NCI/ADR-RES ovarian, -12.5% (active); in the assay on T-47D breast, -48.5% (active); with BT-549 breast, -14.4% (active); in the assay on MDA-MB-435 melanoma, -82.9% (active); with SW-620 colon it was -62.8% (active). Also, the growth in the assay with MCF7 breast was -36.7% (active); in the assay with HCT-116 colon, -54.7% (active); in the assay with HCC-2998 colon it was -88.3% (active); in the assay on KM12 colon it was -74.6% (active).

Turning to `O=C(O)CC(C(=O)O)/C(=C\c1ccccc1)c1ccccc1` (stereo unspecified), the growth with SR leukemia is 105%; with RPMI-8226 leukemia it was 102%; in the assay with OVCAR-8 ovarian it was 100%; in the assay with OVCAR-5 ovarian it was 104%; in the assay on SK-OV-3 ovarian it was 97.4%; in the assay on IGROV1 ovarian it was 120%. The growth is 113% in the assay with OVCAR-3 ovarian; 105% in the assay on HS 578T breast; 110% in the assay on NCI/ADR-RES ovarian; 93.1% in the assay with T-47D breast; 122% in the assay with BT-549 breast; 115% in the assay with MDA-MB-435 melanoma. For the same compound, the results for the growth in the assay with SW-620 colon, in the assay on MCF7 breast and in the assay on KM12 colon were 103%, 94.7% and 108%, respectively.

`Fc1ccc2[nH]cc(-c3nc(-c4c[nH]c5c(Cl)nccc45)cs3)c2c1`: the growth with SR leukemia is 13.3%; in the assay with RPMI-8226 leukemia, 48.5%; in the assay on OVCAR-8 ovarian, 52%; in the assay with OVCAR-5 ovarian, 99.1%; with OVCAR-4 ovarian, 65.3%; with OVCAR-3 ovarian, 70.9%. Further, the growth was 39% with HS 578T breast; 53.7% in the assay on NCI/ADR-RES ovarian; 35.1% with T-47D breast; 75.1% in the assay on BT-549 breast; 60.4% in the assay with MDA-MB-435 melanoma; 2.51% (active) in the assay on SW-620 colon. Moreover, the growth in the assay with MCF7 breast is 45.8%; in the assay on HCT-116 colon, 39.6%; with HCC-2998 colon, 56.2%; with KM12 colon it was 33.2%.

Turning to `COc1cc(OC)c2c(=O)c3c(CC=C(C)C)cc(OC)c(O)c3oc2c1`, the growth was 53.2% with SR leukemia; 81.7% with RPMI-8226 leukemia; 88.6% with OVCAR-8 ovarian; 96.2% in the assay with OVCAR-5 ovarian; 98.5% in the assay with OVCAR-4 ovarian; 92.8% in the assay on OVCAR-3 ovarian. Also, the growth in the assay with HS 578T breast is 88.7%; in the assay with NCI/ADR-RES ovarian, 78.8%; with T-47D breast it was 57.7%; in the assay with BT-549 breast, 77.5%; in the assay with MDA-MB-435 melanoma, 53.9%; with SW-620 colon, 99.7%. The growth is 78.5% with MCF7 breast, 81.6% in the assay with HCT-116 colon, 106% with HCC-2998 colon and 66.4% in the assay with KM12 colon.

`COc1cc([C@@H](CCO)C[C@H](C)c2ccc3ccccc3c2)cc(OC)c1OC`: the growth is 24.5% with SR leukemia; 22.6% in the assay with RPMI-8226 leukemia; 43.5% in the assay with OVCAR-8 ovarian; 70.2% in the assay with OVCAR-5 ovarian; 33.8% with SK-OV-3 ovarian; 51.2% with IGROV1 ovarian. Further, the growth is 22.2% with HS 578T breast; 16.5% with NCI/ADR-RES ovarian; 45.3% in the assay on T-47D breast; 26% in the assay on BT-549 breast; 2.44% (active) in the assay with MDA-MB-435 melanoma; 18.9% with SW-620 colon. The figures for the growth with MCF7 breast, in the assay with HCC-2998 colon and in the assay on KM12 colon were 18.8%, 56.1% and 26.3%, respectively.

As to `O=C1/C(=C/c2c[nH]c(=O)[nH]c2=O)SC(=S)N1Cc1ccccc1`, the growth with SR leukemia is 99.5%; in the assay with RPMI-8226 leukemia, 101%; in the assay on OVCAR-8 ovarian, 100%; with OVCAR-5 ovarian it was 99%; in the assay with OVCAR-4 ovarian it was 105%; in the assay with IGROV1 ovarian it was 102%. Moreover, the growth is 89% in the assay with HS 578T breast; 107% in the assay on BT-549 breast; 100% in the assay on MDA-MB-435 melanoma; 98.7% with SW-620 colon; 89.4% with MCF7 breast; 103% in the assay with HCT-116 colon. Also, the growth with HCC-2998 colon and with KM12 colon was 101% each time.

For `O=C1NC(=O)C(c2coc3cc(Br)ccc23)=C1c1c[nH]c2ccccc12`, the growth was 19.9% in the assay on SR leukemia; 44.2% in the assay with RPMI-8226 leukemia; 51.6% in the assay with OVCAR-8 ovarian; 87.3% with OVCAR-5 ovarian; 55.6% with SK-OV-3 ovarian; 52.2% with IGROV1 ovarian. For the same compound, the growth in the assay on OVCAR-3 ovarian was 20.1%; in the assay on HS 578T breast, 43.3%; in the assay with NCI/ADR-RES ovarian it was 34%; in the assay on T-47D breast, 34.7%; in the assay on BT-549 breast, 67.9%; with MDA-MB-435 melanoma it was -7.93% (active). Besides, the growth in the assay with SW-620 colon is 35.4%; with MCF7 breast, 30.4%; with HCT-116 colon, 27.3%; in the assay on HCC-2998 colon, 108%; with KM12 colon, 31.7%.

For `Clc1ccc(Nc2nnc(CNc3ccccc3)c3ccccc23)cc1`, the growth in the assay with SR leukemia is -9.19% (active); in the assay on RPMI-8226 leukemia, 3.35% (active); with OVCAR-8 ovarian, 18.3%; in the assay with OVCAR-5 ovarian, 41.4%; with SK-OV-3 ovarian it was 22%; in the assay on IGROV1 ovarian, 19.1%. Further, the growth in the assay on OVCAR-3 ovarian was -1.64% (active); with HS 578T breast, 26.6%; in the assay with NCI/ADR-RES ovarian, 18.8%; with T-47D breast, 2.82% (active); in the assay on BT-549 breast it was 4.94% (active); in the assay with MDA-MB-435 melanoma, 4.17% (active). Further, the growth in the assay with SW-620 colon was 30.8%; in the assay with MCF7 breast, 9.2% (active); with HCT-116 colon, 9.94% (active); with HCC-2998 colon, 18.3%; in the assay on KM12 colon it was 8.93% (active).

Turning to `CC1=C2[C@@H](CC1)[C@]1(C)O[C@@](C3CCNCC3)(C[C@H]1OC(=O)CO)[C@H]2OC(=O)/C=C/c1ccccc1`, the growth with SR leukemia was 33.1%; with RPMI-8226 leukemia, 82.3%; with OVCAR-8 ovarian it was 84.3%; in the assay with OVCAR-5 ovarian it was 99.4%; in the assay on SK-OV-3 ovarian, 106%; in the assay with IGROV1 ovarian, 80.3%. For the same compound, the growth is 58.4% with HS 578T breast; 90.3% in the assay with NCI/ADR-RES ovarian; 62.6% in the assay on T-47D breast; 81.7% in the assay with BT-549 breast; 88.6% with MDA-MB-435 melanoma; 93.6% in the assay on SW-620 colon. In addition, the growth with MCF7 breast is 74.2%; in the assay on HCT-116 colon, 74.5%; in the assay with KM12 colon, 97.6%.
